# Test results taken from PubChem BioAssay (Tox21).
# Unmarked numbers belong to inactive results. Records with an inconclusive call do not appear. A call without a number means that no potency is given here. The source made the active and inactive calls. Unless noted, the call rests on the fitted dose curve; in most records, active means well fitted curve in the direction sought with a large enough effect in the repeat runs; inconclusive means weak or mixed curves; inactive means no such curve, though single readings can be large; an effect the other way counts as inactive or inconclusive.
# Assays:
# [1] = A CellTox Green Cytotoxicity Assay to monitor cytotoxicity in HepG2 cells - 0 hour (AID 1224882); further: nearly all actives have a fitted effect of over 35% in size
# In short: (§1)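 Read-out is fluorescence of a cyanine dye excluded from live cells that stains DNA of dead HepG2 cells, with signal proportional to cytotoxicity. Plates were read at 0, 8, 16, 24, 32 and 40 h after compound addition.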
# [2] = A CellTox Green Cytotoxicity Assay to monitor cytotoxicity in HepG2 cells - 32 hour (AID 1224883); further: nearly all actives have a fitted effect of over 50% in size; further: potency means the concentration at half of the fitted maximal effect
# In short: as §1
# [3] = A CellTox Green Cytotoxicity Assay to monitor cytotoxicity in HEK293 cells - 8 hour (AID 1224884); further: nearly all actives have a fitted effect of over 35% in size
# In short: (§2)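 Nonlytic real-time cytotoxicity: HEK293 + CellTox Green reagent plated, 5 h preincubation, pintool compound addition (23 nL in DMSO), 37 C for 40 h, fluorescence measured at successive time points.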
# [4] = qHTS RealTime-Glo MT Cell Viability Assay in HepG2 cells - 16 hour (AID 1224885); further: nearly all actives have a fitted effect of over 50% in size
# In short: (§3)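 Real-time, nonlytic viability: 600 HepG2 cells/well mixed with NanoLuc enzyme plus prosubstrate; 5 h settle, compound (DMSO) added by pintool; luminescence monitored over 40 h at 37 C.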
# [5] = qHTS RealTime-Glo MT Cell Viability Assay in HEK293 cells - 24 hour (AID 1224886); further: nearly all actives have a fitted effect of over 50% in size; further: potency means the concentration at half of the fitted maximal effect
# In short: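 Cells + reagent dispensed (600 cells/well, HEK293) → 5 h at 37 C/5% CO2 → 23 nL compound in DMSO pinned → 40 h at 37 C → luminescence read at 0, 8, 16, 24, 32, 40 h.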
# [6] = A CellTox Green Cytotoxicity Assay to monitor cytotoxicity in HEK293 cells - 16 hour (AID 1224888); further: nearly all actives have a fitted effect of over 35% in size
# In short: as §2
# [7] = qHTS RealTime-Glo MT Cell Viability Assay in HepG2 cells - 0 hour (AID 1224889); further: nearly all actives have a fitted effect of over 50% in size; further: potency means the concentration at half of the fitted maximal effect
# In short: as §3
# [8] = A CellTox Green Cytotoxicity Assay to monitor cytotoxicity in HepG2 cells - 8 hour (AID 1224890); further: nearly all actives have a fitted effect of over 45% in size
# In short: as §1
# [9] = qHTS assay to identify small molecule antagonists of the estrogen receptor alpha (ER-alpha) signaling pathway using the BG1 cell line in the presence of 0.1 nM 17-beta-estradiol - cell viability counter screen (AID 1259241); further: nearly all actives have a fitted effect of over 40% in size
# In short: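 Estradiol-stimulated (0.1 nM) VM7Luc4E2 cells exposed to compounds 22 hr; viability measured by fluorescence of cleaved CellTiter-Fluor substrate after 30 min.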
# [10] = qHTS assay to identify small molecule antagonists of the androgen receptor (AR) signaling pathway using the MDA cell line in the presence of 0.5 nM R1881 - cell viability counter screen (AID 1259242); further: nearly all actives have a fitted effect of over 45% in size
# In short: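 Counter screen for cytotoxicity run in the same wells as the AR antagonist reporter screen: MDA-kb2 cells were treated 16 hr with test compounds and 0.5 nM R1881, then live-cell protease activity was measured by fluorescence.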
# [11] = qHTS assay to identify small molecule phospholipidosis (PLD) inducers (AID 1259344; active means well fitted curve in the direction sought with a large enough effect; an effect the other way counts as inactive or inconclusive)
# In short: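 Phospholipidosis is scored by imaging LipidTOX-stained pits in HepG2 cells exposed to compound for 24 h at 37 C; pit counts and integrated intensities per well and per cell serve as outputs.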
# [12] = qHTS assay to identify small molecule HDAC inhibitors (AID 1259364); further: top concentration of the series differs between compounds; nearly all actives have a fitted effect of over 45% in size
# In short: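 Luminescence from a cell-permeant luminogenic class I/II HDAC substrate reports endogenous deacetylase activity in intact HCT-116 cells treated with compounds for 2 h.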
# [13] = qHTS assay to identify small molecule HDAC inhibitors - cell viability counter screen (AID 1259365)
# In short: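 After overnight seeding at 1,500 cells per well, wild-type HCT-116 cultures took up compounds in DMSO for 2hr at 37 C. Viable cell content came from luminescence with CellTiter-Glo.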
# [14] = qHTS assay to identify small molecule agonists of the sonic hedgehog signaling (Shh) pathway - cell viability counter screen (AID 1259366); further: nearly all actives have a fitted effect of over 50% in size; further: potency means the concentration at half of the fitted maximal effect
# In short: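 Same-well cytotoxicity read. Gli1-Luc reporter 3T3 cells; compounds 24hr, 37C/5% CO2; CellTiter-Fluor fluorescence.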
# [15] = qHTS assay to identify small molecule antagonists of the sonic hedgehog signaling (Shh) pathway - cell viability counter screen (AID 1259367); further: nearly all actives have a fitted effect of over 55% in size; further: potency means the concentration at half of the fitted maximal effect
# In short: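 Cells: 3T3 Gli1-Luc, 2,000/well, 4 hr pre-incubation. Compounds in DMSO, then conditioned medium. Incubation 24 hr, 37C, 5% CO2. CellTiter-Fluor at 23 hr, 1 hr, fluorescence.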
# [16] = qHTS assay to identify small molecule agonists of the sonic hedgehog signaling (Shh) pathway (AID 1259368; calls by dose curve;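 further: NIH/3T3-derived 3T3Gli1-Luc cells carrying a stable Gli1-driven firefly luciferase reporter; series mostly up to about 92 µM; nearly all actives have a fitted effect of over 15% in size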)
# In short: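 3T3Gli1-Luc (NIH/3T3 clone, stable Gli1-Luc); 4 hr pre-incubation, then cpd in DMSO 24 hr, 37 C/5% CO2; luciferase reagent 30 min RT; luminescence.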
# [17] = qHTS RealTime-Glo MT Cell Viability Assay in HEK293 cells - 8 hour (AID 1224887)
# In short: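 Cells were seeded together with NanoLuc luciferase and a prosubstrate that viable cells reduce to a luciferase substrate. After a 5 h incubation at 37 C/5% CO2, compounds were added and luminescence was measured repeatedly during 40 h of treatment.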
# [18] = target: Estrogen receptor (Homo sapiens) (UniProt P03372); assay: qHTS assay to identify small molecule antagonists of the estrogen receptor alpha (ER-alpha) signaling pathway using the BG1 cell line in the presence of 0.1 nM 17-beta-estradiol (AID 1259244); further: nearly all actives have a fitted effect of over 50% in size
# Estrogen receptor (Homo sapiens), sequence (P03372 whole entry, looked up): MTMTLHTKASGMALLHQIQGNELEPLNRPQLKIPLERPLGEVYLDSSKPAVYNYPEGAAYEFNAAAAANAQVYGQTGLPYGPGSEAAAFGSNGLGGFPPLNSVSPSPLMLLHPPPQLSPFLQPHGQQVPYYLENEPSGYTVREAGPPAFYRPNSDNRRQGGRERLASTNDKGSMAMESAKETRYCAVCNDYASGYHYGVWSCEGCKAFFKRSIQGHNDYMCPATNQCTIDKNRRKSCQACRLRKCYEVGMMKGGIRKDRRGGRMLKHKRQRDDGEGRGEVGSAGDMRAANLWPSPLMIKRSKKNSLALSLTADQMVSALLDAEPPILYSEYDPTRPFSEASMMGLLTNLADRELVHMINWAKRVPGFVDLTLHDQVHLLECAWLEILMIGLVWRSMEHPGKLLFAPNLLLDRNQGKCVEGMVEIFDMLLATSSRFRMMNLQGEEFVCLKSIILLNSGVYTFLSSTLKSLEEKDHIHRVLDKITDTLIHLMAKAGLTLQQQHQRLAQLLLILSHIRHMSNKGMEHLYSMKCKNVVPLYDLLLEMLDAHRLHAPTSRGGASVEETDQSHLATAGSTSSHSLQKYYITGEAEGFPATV
# In short: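 Cells: VM7Luc4E2, endogenous ER-alpha, 4x ERE-luc stable. Pre-culture 5 d, phenol red-free, charcoal-stripped FBS. Plated 24 h, compound + E2 0.1 nM final, 22 h 37C/5% CO2. Readout ONE-Glo luminescence.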
# [19] = qHTS assay to identify small molecule antagonists of the sonic hedgehog signaling (Shh) pathway (AID 1259369; calls by dose curve; further: nearly all actives have a fitted effect of over 45% in size; further: potency means the concentration at half of the fitted maximal effect)
# In short: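 3T3Gli1-Luc, conditioned-medium-stimulated, 24hr cpd, 37C/5% CO2; Gli1-driven firefly Luc luminescence after 30min RT with luciferase reagent. Cells plated 4hr before cpd.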
# [20] = target: Androgen receptor (Homo sapiens) (UniProt P10275); assay: qHTS assay to identify small molecule antagonists of the androgen receptor (AR) signaling pathway using the MDA cell line in the presence of 0.5 nM R1881 (AID 1259243)
# Androgen receptor (Homo sapiens), sequence (P10275 whole entry, looked up): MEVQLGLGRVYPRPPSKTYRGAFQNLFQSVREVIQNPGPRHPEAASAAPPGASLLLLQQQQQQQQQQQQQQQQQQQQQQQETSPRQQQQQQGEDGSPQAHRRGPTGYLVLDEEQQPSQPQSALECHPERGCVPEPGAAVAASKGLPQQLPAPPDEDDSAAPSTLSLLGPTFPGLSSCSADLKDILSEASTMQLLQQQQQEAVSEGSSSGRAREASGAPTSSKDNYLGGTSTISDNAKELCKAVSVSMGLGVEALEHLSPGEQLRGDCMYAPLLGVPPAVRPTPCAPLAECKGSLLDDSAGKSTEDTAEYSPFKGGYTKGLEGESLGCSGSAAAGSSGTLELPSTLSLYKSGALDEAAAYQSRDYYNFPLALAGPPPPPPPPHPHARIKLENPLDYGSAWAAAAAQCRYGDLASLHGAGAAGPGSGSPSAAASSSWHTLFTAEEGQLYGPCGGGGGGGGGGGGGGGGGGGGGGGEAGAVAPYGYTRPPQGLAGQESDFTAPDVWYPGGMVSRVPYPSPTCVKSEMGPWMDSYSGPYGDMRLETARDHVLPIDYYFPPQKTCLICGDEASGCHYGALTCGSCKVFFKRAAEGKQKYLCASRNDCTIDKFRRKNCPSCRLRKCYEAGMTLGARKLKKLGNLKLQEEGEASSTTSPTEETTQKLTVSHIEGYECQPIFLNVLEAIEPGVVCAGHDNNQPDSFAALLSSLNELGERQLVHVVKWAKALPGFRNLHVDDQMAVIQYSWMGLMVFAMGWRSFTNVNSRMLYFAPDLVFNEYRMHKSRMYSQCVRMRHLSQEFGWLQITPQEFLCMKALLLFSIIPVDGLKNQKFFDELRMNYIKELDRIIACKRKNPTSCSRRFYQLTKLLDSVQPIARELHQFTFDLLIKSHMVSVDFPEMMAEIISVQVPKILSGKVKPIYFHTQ
# In short: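 Luciferase luminescence is the read-out: compounds are tested for suppressing 0.5 nM R1881-driven MMTV reporter activity in MDA-kb2 cells after 16 hr at 37C.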
SMILES,Potency [1],Potency [2],Potency [3],Potency [4],Potency [5],Potency [6],Potency [7],Potency [8],Potency [9],Potency [10],Potency [11],Potency [12],Potency [13],Potency [14],Potency [15],outcome [16],Potency [17],Potency [18],Potency [19],Potency [20]
COc1cc2nc(N3CCN(C(=O)C4COc5ccccc5O4)CC3)nc(N)c2cc1OC (centres undefined),inactive,23.9 µM (active),inactive,inactive,21.3 µM (active),inactive,10.7 µM (active),inactive,inactive,inactive,inactive,inactive,inactive,inactive,inactive,inactive,–,–,–,–
Nc1ccccc1S(=O)(=O)c1ccccc1,inactive,inactive,inactive,inactive,inactive,–,inactive,inactive,inactive,inactive,–,inactive,inactive,–,inactive,inactive,inactive,–,–,–
Cc1oc(-c2ccccc2)nc1CCOc1cccc2c1ccn2CCC(=O)O,inactive,inactive,inactive,inactive,inactive,inactive,–,inactive,–,inactive,–,inactive,inactive,21.7 µM (active),6.86 µM (active),inactive,inactive,inactive,inactive,–
CC(=O)[O][Al][O]C(C)=O,inactive,inactive,inactive,inactive,inactive,–,inactive,inactive,inactive,inactive,inactive,inactive,inactive,inactive,–,inactive,inactive,–,inactive,–
CCN(CC)CCNC(=O)c1cc(Br)c(N)cc1OC,inactive,inactive,inactive,inactive,inactive,inactive,inactive,–,inactive,inactive,inactive,inactive,inactive,–,inactive,inactive,inactive,inactive,inactive,–
CC(C)CC(=O)C1C(=O)c2ccccc2C1=O,inactive,inactive,inactive,inactive,inactive,inactive,inactive,inactive,inactive,inactive,–,–,inactive,–,inactive,inactive,–,–,61.1 µM (active),48.6 µM (active)
Cc1ccccc1S(=O)(=O)O,inactive,inactive,inactive,inactive,inactive,–,inactive,inactive,inactive,inactive,–,inactive,inactive,–,inactive,inactive,inactive,–,–,–
C=C(C)C(=O)OCCO,inactive,inactive,inactive,inactive,inactive,–,inactive,inactive,inactive,inactive,–,inactive,inactive,inactive,inactive,inactive,inactive,inactive,–,–
